# Hits are enriched below; roughly 5.9% of the tested compounds scored in any of these assays.
# GLP1R cytotox = qHTS of GLP-1 Receptor Inverse Agonists: Cytotox Screen; AID 624418, 2012; Potency, µM (doses to about 38.3 µM), usual class: inhibitors; HEK293 cAMP-luciferase reporter cells, luminescence, 24 h; 0.13% of 410,000 active;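 further: loss of luciferase light is scored as toxicity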
#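 To flag toxic compounds, the library was rerun on cells for 24 hr at 37 deg C and 5% CO2. Viability-linked luminescence was captured 12 min after adding luciferase detection reagent.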
# GLP-1R inv ag = qHTS of GLP-1 Receptor Inverse Agonists (Inhibition Mode) | AID 624417, 2012 | Potency, µM (series often up to 38.3 µM), most hits filed as inhibitors | 1.6% of 410,000 active | HEK293 GLP-1R CRE-luciferase, luminescence, 24 h; GLP-1R form is constitutively active | Glucagon-like peptide 1 receptor (Homo sapiens), P43220; further: nearly all actives have a fitted effect of over 55% in size
# Target sequence (P43220 whole entry, looked up): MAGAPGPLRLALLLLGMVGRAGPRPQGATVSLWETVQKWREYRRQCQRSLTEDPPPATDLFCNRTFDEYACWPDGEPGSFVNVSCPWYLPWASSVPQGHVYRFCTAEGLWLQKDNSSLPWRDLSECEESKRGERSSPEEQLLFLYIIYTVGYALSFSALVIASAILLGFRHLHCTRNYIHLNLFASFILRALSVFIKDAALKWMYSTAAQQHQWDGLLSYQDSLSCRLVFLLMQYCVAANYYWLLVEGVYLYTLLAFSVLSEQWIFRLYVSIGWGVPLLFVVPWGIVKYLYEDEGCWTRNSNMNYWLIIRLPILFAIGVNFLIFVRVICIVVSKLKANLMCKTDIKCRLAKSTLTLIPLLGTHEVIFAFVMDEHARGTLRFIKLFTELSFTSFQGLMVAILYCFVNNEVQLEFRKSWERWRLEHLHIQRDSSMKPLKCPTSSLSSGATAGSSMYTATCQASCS
#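 Assay principle: reduced luminescence from a cAMP-responsive reporter in HEK293 cells co-expressing a constitutively active GLP-1R. Conditions: 24 hr compound incubation, 37 deg C, 5% CO2.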
# VP16 counter = VP16 counterscreen qHTS for inhibitors of ROR gamma transcriptional activity. Potency, µM (doses to about 53.6 µM), most hits filed as inhibitors. Drosophila S2 Gal4-VP16 UAS-luciferase, luminescence, 20 h. 3.5% of 310,000 active. AID 2546, 2010;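 further: Gal4-VP16 expression switched on by copper sulfate through the metallothionein promoter; nearly all actives have a fitted effect of over 50% in size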
# RORgamma inh = qHTS for inhibitors of ROR gamma transcriptional activity | Nuclear receptor ROR-gamma (Mus musculus), P51450 | Drosophila S2 Gal4-RORgamma UAS-luciferase reporter, 20 h | Potency, µM (top dose mostly 53.6 µM), most hits filed as inhibitors | 5.4% of 310,000 active | AID 2551, 2010; further: nearly all actives have a fitted effect of over 60% in size
#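 Schneider cells (Drosophila), stable Gal4 DBD–ROR gamma + UAS-luc; 1 hr cmpd preincubation; Cu2+ induction 700 uM final; 20 hr ambient; luminescence.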
# GLP-1R agonist = qHTS of GLP-1 Receptor Agonists; AID 624172, 2012; HEK293 GLP-1R CRE-luciferase, luminescence, 4-6 h; cells express a hypersensitive GLP-1R form; Potency, µM (top dose mostly 45.6 µM), most hits filed as activators; 0.007% of 380,000 active
# Numbers stand for hits; i = inactive; ? = inconclusive; nt = no result given; [ ] = remark or other dose. The call rests on the fitted dose curve; in most records, active means well fitted curve in the direction sought with a large enough effect; inconclusive means small, poorly fitted or top-dose-only effect, or another doubt; inactive means no such curve, though single readings can be large; an effect the other way counts as inactive or inconclusive.
SMILES,GLP1R cytotox,GLP-1R inv ag,VP16 counter,RORgamma inh,GLP-1R agonist
CCNC(=O)NC(=O)C(C)OC(=O)CCCSc1nc2ccccc2s1 (stereo unspecified),i,i,4.5µM,?,i
NC(=S)NN=Cc1nccc2c(C(F)(F)F)cccc12,?,1.3µM,nt,nt,i
Cc1csc(NC(=O)CSc2nnc(-c3ccc(S(=O)(=O)N4CCCC4)cc3)o2)n1,i,i,i,13µM,i
Cc1ccc(/C=C2/CNC/C(=C/c3ccc(C)cc3)C2=O)cc1,?,?,nt,nt,i
Cc1cc(SCC#N)n2nc(C)c(-c3ccc(Cl)cc3)c2n1,i,i,?,16µM,i
Oc1ccc(Cl)cc1C1=Nc2ccccc2N=C(c2ccccc2)C1,i,i,nt,nt,nt
COc1ccc(Cl)cc1NC(=O)c1nn(-c2ccc(C)cc2)c(=O)n(C)c1=O,i,i,nt,nt,nt
O=C1CC(N(O)C2CC(=O)N(Cc3ccccc3)C2=O)C(=O)N1Cc1ccccc1 (stereo unspecified),i,i,?,i,i
O=C(Nc1ccc(F)cc1F)N1CCN(c2ccc(Cl)c(Cl)c2)CC1,i,11.2µM,nt,nt,nt
Cc1cc(C)c2[nH]c(C(=O)Nc3ccc4c(c3)OCO4)cc2c1,i,?,i,0.4µM,i
CCCOc1ccc(CNC(=O)c2ccc(C)c(-n3c(C)nc4cccnc43)c2)cc1,i,i,nt,nt,nt
COc1ccccc1N1C(=O)CC(Sc2n[nH]c(-c3cccc(C)c3)n2)C1=O (stereo unspecified),i,i,5µM,2.8µM,i
CC1CCCCN1S(=O)(=O)c1ccc(C(=O)Nc2nnc(-c3ccccc3Cl)o2)cc1 (stereo unspecified),i,?,0.5µM,0.71µM,i
CCc1ccccc1NC(=O)N1CC(C)Sc2ccccc21 (stereo unspecified),?,i,nt,nt,nt
Cc1cccc(NC(=S)N(CCN(C)C)Cc2cccs2)c1,i,?,i[10 µM],11.2µM,i
Brc1ccc(-c2nnc(-c3ccccc3)c(N3CCSCC3)n2)cc1,i,8.9µM,i,i,i
Clc1cccc(Nc2nnc(-c3ccccc3)c3ccccc23)c1,nt,nt,i,i,nt
Cc1ccc2c(c1)[C@H]1[C@H](CO2)[C@H](c2ccccc2)[C@]2(C)C(=O)Nc3ccc(Br)cc3C(=O)N12,i,3.16µM,nt,nt,i
CCC(=O)N1CCN(c2ccc(NC(=S)NC(=O)COc3ccccc3)cc2)CC1,i,i,13µM,?,i
Cc1nc(N/N=C/c2ccccn2)sc1C,3.55µM,2.24µM,0.501µM,0.112µM,i
O=C(NCc1ccc(Cl)cc1)c1ccc2c(Cl)c3c(nc2c1)CCCC3,i,i,nt,nt,i
CCCCCC(=O)NC(=S)Nc1ccc(NC(=O)c2ccco2)cc1,?,i,?,10µM,i
COc1ccc(O)c(C(=O)CC(=O)c2ccccc2)c1,nt,nt,13µM,7.1µM,nt
O=C(CCNS(=O)(=O)c1ccccc1)NCCCSc1ccccc1,i,i,i,i,i
C/C(=N\NC(=S)NCc1ccccc1)c1ccc(C#N)cc1,i,i,7.1µM,2.8µM,i
SMILES,GLP1R cytotox,GLP-1R inv ag,VP16 counter,RORgamma inh,GLP-1R agonist
O=C(Nc1ccc2snnc2c1)Nc1cccc2ccccc12,?,10µM,?,i,i
CCCCNc1nc(=S)[nH]c2cc(OC)c(OC)cc12,i,i,7.94µM,7.94µM,i
N=C1SCC(=O)N1c1ncc(Cc2cccc(Cl)c2)s1,?,?,0.89µM,0.35µM,i
COc1ccccc1CN(C)C(=O)C(NC(=O)Cc1cccc2ccccc12)C(C)C (stereo unspecified),?,10µM,i,i,i
O=C(c1ccc([N+](=O)[O-])s1)N1CCN(c2ccccn2)CC1,?,i,i,i,i
CCNC(=S)NNC(=O)c1c(Cl)c(C)nn1C,i,i,?,6.3µM,i
CN(C)c1ccc(CNc2ncnc3sccc23)cc1,i,i,7.1µM,?,i
CCNC(=S)NNC(=O)c1nn(C)c(C)c1Cl,i,i,i,?,i
N#C/C(=N\Nc1ccc(S(=O)(=O)N2CCCCCC2)cc1)C(N)=S,i[7.66 µM],?,?,11µM,i
COc1ccc2sc(N(Cc3cccnc3)C(=O)c3ccc4c(c3)OCCO4)nc2c1,i,i,nt,nt,nt
Cc1cccc(C(=O)Nc2ccc(C(=O)Nc3ccc(O)cc3)cc2)c1,?,2.8µM,i,i,i
CCn1c(=O)n(C2=C(CO)CN(CC3CCCCCCC3)CC2)c2ccccc21,nt,nt,i,i,nt
CO/N=C1\C[C@]2(C[C@@H]3C[C@H](C/C=C(/C)C[C@@H](C)/C=C\C=C4\CO[C@@H]5[C@@H](O)C(C)=C[C@@H](C(=O)O3)[C@]45O)O2)O[C@@H](/C(C)=C/C(C)C)[C@H]1C,nt,nt,nt,nt,i
COc1ccccc1C(=O)Nc1cccc(C(=O)OCc2cc(=O)n3nc(C)sc3n2)c1,i,i,nt,nt,nt
COc1cc(N=c2ssnc2Cl)cc(OC)c1,i,?,7.1µM,4µM,i
Cc1cccc(-n2cnc3cc([N+](=O)[O-])ccc32)c1,i[1.53 µM],i,i,i,i
COc1ccc(NC(=O)Cc2ccc(NC(=O)N3CCCCc4ccccc43)cc2)c(OC)c1,i,?,nt,nt,nt
O=C(CCCn1c(=S)[nH]c2cc3c(cc2c1=O)OCO3)N1CCN(c2ccc(Cl)cc2)CC1,i,i,5.6µM,6.3µM,i
Cc1nn(CCC(=O)NNC(=S)Nc2ccc(F)cc2)c(C)c1[N+](=O)[O-],i,i,i,i,i
Cn1[nH]c(-c2ccccc2)c(/C=N/O)c1=O,i,i,0.89µM,3.5µM,i
CCCc1ccc(C(=O)O)cc1,nt,nt,i,i[10 µM],i
COc1ccccc1Nc1nc(-c2sc(NC(=O)c3ccc([N+](=O)[O-])cc3)nc2C)cs1,nt,nt,i,3.98µM,nt
Cc1ccc(N(Cc2cccs2)C(=O)c2ccccc2Cl)cc1,i,?,nt,nt,nt
Fc1ccc(N/N=C/c2ccncc2)c(F)c1,i,1.41µM,i,?,i
COc1ccc2c(c1)N(C[C@@H](C)CN(C)C)c1ccccc1S2,nt,nt,i,i[2.98 µM],i
CO[C@H]1COC(=O)[C@@H](Cc2ccccc2)NC(=O)[C@@H](C)COC(=O)CCC[C@@H]1C,nt,nt,i[10 µM],i[10 µM],nt
CCC(=O)O[C@]1(C(=O)CCl)[C@@H](C)C[C@H]2[C@@H]3CCC4=CC(=O)C=C[C@]4(C)[C@@]3(F)[C@@H](O)C[C@@]21C,i,?,?,11µM,i
Cc1ccccc1C(=O)NC1CCN(C(=O)NC2CCCCC2)CC1,i,i,i,i,i
CN(C)C(=O)c1ccc(-c2nc(NC3CCNCC3)c3ccccc3n2)cc1,nt,nt,i,i,nt
Cc1ncc(CO)c(/C=N/NC(=O)c2ccc(Br)cc2)c1O,nt,nt,?,11µM,nt

# Screening results from PubChem BioAssay.
